Results on 41 compounds are retold here after PubChem BioAssay (NCATS).

The nature of assay [1]: Validation qHTS assay for inhibitors of Activation Induced Cytidine Deaminase (AID): UDG Counterscreen signal (AID 1347427; active = well fitted curve in the direction sought with a large enough effect; an effect the other way counts as inactive or inconclusive). The method in brief:
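Counterscreen read of UDG activity (2 U/mL, 4/3x) in the FRET deamination format with AID (1 uM, 4/3x), DJC20/DJC23 substrates (250 nM, 4x), 4 h at room temperature. NaOH stop, fluorescence at 560 ex/665 em.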

The target of assay [2] is Single-stranded DNA cytosine deaminase (Homo sapiens) (UniProt Q9GZX7). Nature of the assay: Validation qHTS assay for inhibitors of Activation Induced Cytidine Deaminase (AID): AID signal (AID 1347429; active = well fitted curve in the direction sought with a large enough effect; an effect the other way counts as inactive or inconclusive). The method in brief:
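Fluorescence at 540 nm excitation and 590 nm emission reports ssDNA cytosine deamination by AID, with UDG in the same well. Compound-treated reactions ran 4 hr at room temperature with DJC20/DJC23 substrate, followed by 30 min NaOH treatment.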
(In general: qHTS replaces the single test concentration by a dilution series.)

Assay [3] can be described thus: Counterscreen qHTS for small molecule stabilizers of the endoplasmic reticulum resident proteome: GLuc-NoTag assay (AID 1508627; active = well fitted curve in the direction sought with a large enough effect; an effect the other way counts as inactive or inconclusive; also: series mostly up to about 76 µM). Summed up:
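SH-SY5Y cells stably expressing constitutively secreted GLuc without SERCaMP tag, exposed to compound for 19 hr, then to 100 nM thapsigargin for 4 hr at 37C. Medium luciferase was read by coelenterazine luminescence without lysis.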
Background: The purpose of a counterscreen is to sort out artefacts and off-target activity.

The nature of assay [4]: Confirmatory qHTS for small molecule stabilizers of the endoplasmic reticulum resident proteome: Secreted ER Calcium Modulated Protein (SERCaMP) assay (AID 1508628; active = well fitted curve in the direction sought with a large enough effect; an effect the other way counts as inactive or inconclusive; also: potency is read from the fitted curve at half-maximal effect; nearly all actives have a fitted effect of over 40% in size). The method in brief: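 SH-SY5Y cells stably expressing GLuc-SERCaMP, treated 16 h with compound (primary 1.53, 7.67, 38.3 uM; confirmation 11 concentrations, up to 76.6 uM), then 100 nM thapsigargin for 4 h. Secreted Gaussia luciferase in medium read by coelenterazine luminescence.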

Assay [5] can be described thus: Primary qHTS for inhibitors of SARS-S pseudo-typed particle cell entry (AID 1479145). Also: nearly all actives have a fitted effect of over 45% in size.
A short description of assay [6]: Primary qHTS for Huh7 cytotoxicity: counterscreen for inhibitors of MERS-S pseudotyped particle cell entry (AID 1479147).
The nature of assay [7]: Primary qHTS for inhibitors of MERS-S pseudo-typed particle cell entry (AID 1479149). Also: nearly all actives have a fitted effect of over 60% in size. Also: potency is read from the fitted curve at half-maximal effect.
The nature of assay [8]: Primary qHTS for Vero E6 cytotoxicity: counterscreen for inhibitors of SARS-S pseudo-typed particle cell entry (AID 1479150).

Results filed as inconclusive are left out. The source made the active and inactive calls. Unless noted, calls follow the shape of the full dose curve.

Chain of Single-stranded DNA cytosine deaminase (Homo sapiens) (Q9GZX7 whole entry, looked up): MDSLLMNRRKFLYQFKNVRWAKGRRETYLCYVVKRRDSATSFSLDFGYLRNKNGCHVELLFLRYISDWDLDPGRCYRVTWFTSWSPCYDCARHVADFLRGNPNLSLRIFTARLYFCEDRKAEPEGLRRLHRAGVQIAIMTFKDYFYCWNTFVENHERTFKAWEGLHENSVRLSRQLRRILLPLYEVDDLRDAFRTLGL

For `CCCC(C)(COC(N)=O)COC(=O)NC(C)C` (centres undefined), the compound was classed as inactive in assay [1] and in assay [2].

On to `CCC(=O)C(CC(C)N(C)C)(c1ccccc1)c1ccccc1` (centres undefined), for which the Potency entry in assay [3] was “inactive”. Moreover, the Potency in assay [4] is 35.5 µM (active).

On to `COCCCOc1cc(C[C@@H](C[C@H](N)[C@@H](O)C[C@H](C(=O)NCC(C)(C)C(N)=O)C(C)C)C(C)C)ccc1OC`, for which the Potency result in assay [5], in assay [6], in assay [7] and in assay [8] was “inactive” throughout.

Turning to `CC(C)[N+](C)(CCOC(=O)C1c2ccccc2Oc2ccccc21)C(C)C`, the Potency entry in assay [5], in assay [6], in assay [7] and in assay [8] was “inactive” each time.

Turning to `O=C1OCCN1/N=C/c1ccc([N+](=O)[O-])o1`, the Potency entry in assay [5], in assay [6], in assay [7] and in assay [8] was “inactive” throughout.

On to `O=P(O)(O)C(O)(Cc1cccnc1)P(=O)(O)O`, for which the Potency entry in assay [5], in assay [6], in assay [7] and in assay [8] was “inactive” each time.

As to `CNC1(C)C2CCC(C2)C1(C)C` (centres undefined), the Potency result in assay [5], in assay [6], in assay [7] and in assay [8] was “inactive” each time.

As to `O=C(O)c1cn(C2CC2)c2cc(N3CCNCC3)c(F)cc2c1=O`, the Potency entry in assay [5], in assay [6], in assay [7] and in assay [8] was “inactive” throughout.

With `CN(CCOc1ccc(NS(C)(=O)=O)cc1)CCc1ccc(NS(C)(=O)=O)cc1`, the Potency entry in assay [5], in assay [6], in assay [7] and in assay [8] was “inactive” in each case.

For `O=C1Cc2cc(CCN3CCN(c4nsc5ccccc45)CC3)c(Cl)cc2N1`, the Potency entry in assay [5], in assay [6], in assay [7] and in assay [8] was “inactive” each time.

`Clc1ccc(C(c2ccccc2Cl)C(Cl)Cl)cc1` (centres undefined): the Potency result in assay [5], in assay [6], in assay [7] and in assay [8] was “inactive” each time.

Regarding `Cn1cc[nH]c1=S`, the Potency result in assay [5], in assay [6], in assay [7] and in assay [8] was “inactive” in each case.

On to `CN(C)c1cc(NC(=O)CNC(C)(C)C)c(O)c2c1C[C@@H]1C[C@H]3[C@H](N(C)C)C(=O)C(C(N)=O)=C(O)[C@@]3(O)C(=O)C1=C2O`, for which the Potency result in assay [5], in assay [6], in assay [7] and in assay [8] was “inactive” in each case.

Turning to `O=C(O)P(=O)(O)O`, the Potency entry in assay [5], in assay [6], in assay [7] and in assay [8] was “inactive” each time.

For the compound `CC1=C(C(=O)O)N2C(=O)[C@@H](NC(=O)[C@H](N)c3ccccc3)[C@H]2SC1`, the Potency entry in assay [5], in assay [6], in assay [7] and in assay [8] was “inactive” each time.

For `NCCCC(O)(P(=O)(O)O)P(=O)(O)O`, the Potency result in assay [5], in assay [6], in assay [7] and in assay [8] was “inactive” each time.

Take `CC#C[C@]1(O)CC[C@H]2[C@@H]3CCC4=CC(=O)CCC4=C3[C@@H](c3ccc(N(C)C)cc3)C[C@@]21C`: the Potency result in assay [5], in assay [6], in assay [7] and in assay [8] was “inactive” in each case.

Turning to `CCCNC(=O)NS(=O)(=O)c1ccc(Cl)cc1`, the Potency entry in assay [5], in assay [6], in assay [7] and in assay [8] was “inactive” each time.

For `CC(C)NCC(O)COc1ccc(CCOCC2CC2)cc1` (centres undefined), the Potency result in assay [5], in assay [6], in assay [7] and in assay [8] was “inactive” each time.

`CNCCc1ccccn1`: the Potency result in assay [5], in assay [6], in assay [7] and in assay [8] was “inactive” each time.

With `Cc1cn[nH]c1`, the Potency entry in assay [5], in assay [6], in assay [7] and in assay [8] was “inactive” each time.

As to `CC(C)(C)NC(=O)[C@H]1CC[C@H]2[C@@H]3CC[C@H]4NC(=O)C=C[C@]4(C)[C@H]3CC[C@]12C`, the Potency entry in assay [5], in assay [6], in assay [7] and in assay [8] was “inactive” in each case.

On to `O=C1NC(c2ccccc2)(c2ccccc2)C(=O)N1COP(=O)(O)O`, for which the Potency entry in assay [5], in assay [6], in assay [7] and in assay [8] was “inactive” in each case.

With `Cc1cnc(C(=O)NCCc2ccc(S(=O)(=O)NC(=O)NC3CCCCC3)cc2)cn1`, the Potency result in assay [5], in assay [6], in assay [7] and in assay [8] was “inactive” each time.

For the compound `C[C@@H](O)[C@H]1C(=O)N2C(C(=O)O)=C(S[C@@H]3CN[C@H](CNS(N)(=O)=O)C3)[C@H](C)[C@H]12`, the Potency result in assay [5], in assay [6], in assay [7] and in assay [8] was “inactive” throughout.

Turning to `COC(=O)C(c1ccccc1Cl)N1CCc2sccc2C1` (centres undefined), the Potency entry in assay [5], in assay [6], in assay [7] and in assay [8] was “inactive” each time.

For `NNCCc1ccccc1`, the Potency result in assay [5], in assay [6], in assay [7] and in assay [8] was “inactive” each time.

On to `N=c1nc(N2CCCCC2)cc(N)n1O`, for which the Potency entry in assay [5], in assay [6], in assay [7] and in assay [8] was “inactive” in each case.

Regarding `CN(C)CCOC(c1ccc(Cl)cc1)c1ccccn1` (centres undefined), the Potency result in assay [5], in assay [6] and in assay [7] was “inactive” in each case.

In the case of `O=c1[nH]cc(F)c(=O)[nH]1`, the Potency entry in assay [5], in assay [6] and in assay [8] was “inactive” in each case. For the same compound, the Potency in assay [7] is 8.91 µM (active).

Take `Cc1cccc(Nc2ccncc2S(=O)(=O)NC(=O)NC(C)C)c1`: the Potency result in assay [5], in assay [6], in assay [7] and in assay [8] was “inactive” in each case.

With `CO/N=C1\CN(c2nc3c(cc2F)c(=O)c(C(=O)O)cn3C2CC2)CC1CN` (centres undefined), the Potency result in assay [5], in assay [6], in assay [7] and in assay [8] was “inactive” throughout.

With `COC(=O)[C@@H]1CC2=CC(=O)CC[C@]2(C)[C@@]23O[C@@H]2C[C@@]2(C)[C@@H](CC[C@@]24CCC(=O)O4)[C@H]13`, the Potency entry in assay [5], in assay [6], in assay [7] and in assay [8] was “inactive” in each case.

For the compound `NC(=O)OCC(COC(N)=O)c1ccccc1`, the Potency entry in assay [5], in assay [6], in assay [7] and in assay [8] was “inactive” each time.

Take `CC(S)C(=O)NCC(=O)O` (centres undefined): the Potency entry in assay [5], in assay [6], in assay [7] and in assay [8] was “inactive” in each case.

As to `COc1cc2nc(N3CCN(C(=O)C4CCCO4)CC3)nc(N)c2cc1OC` (centres undefined), the Potency entry in assay [5], in assay [6], in assay [7] and in assay [8] was “inactive” each time.

For the compound `CCN1CCN(C(=O)N[C@@H](C(=O)N[C@@H]2C(=O)N3C(C(=O)O)=C(CSc4nnnn4C)CS[C@H]23)c2ccc(O)cc2)C(=O)C1=O`, the Potency entry in assay [5], in assay [6], in assay [7] and in assay [8] was “inactive” each time.

As for `CCn1cc(C(=O)O)c(=O)c2ccc(C)nc21`, the Potency result in assay [5], in assay [6], in assay [7] and in assay [8] was “inactive” throughout.

As to `O=C(C1CCCCC1)N1CC(=O)N2CCc3ccccc3C2C1` (centres undefined), the Potency entry in assay [5], in assay [6], in assay [7] and in assay [8] was “inactive” throughout.

For the compound `Nc1nc2c(ncn2COCCO)c(=O)[nH]1`, the Potency entry in assay [5], in assay [6], in assay [7] and in assay [8] was “inactive” each time.

Turning to `O=C(O)COCCN1CCN(C(c2ccccc2)c2ccc(Cl)cc2)CC1` (centres undefined), the Potency result in assay [5], in assay [6], in assay [7] and in assay [8] was “inactive” each time.
